Cycloheximide cs = affects cycloheximide protein synthesis inhibition readout, counter-screen. cell reporter, cycloheximide protein synthesis inhibition counterscreen. max response, %. 300,000 compounds, 12% hits. AID 2314; in the data active = max response mostly above about 13%, no sharp cut-off; inactive = mostly below about 14%; note: read at 38.3 µM for the half of the compounds with a filed dose
LmPK inh = LmPK (Leishmania mexicana) enzyme inhibition. purified LmPK, Kinase-Glo ATP luminescence, 1 h. Potency, µM (top dose mostly 57.5 µM), hits mostly inhibitors. 290,000 compounds, 0.37% hits. Q27686
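Pyruvate kinase activity monitored as ATP production (luciferase luminescence). Conditions: 0.1 nM enzyme, 0.5 mM PEP, 0.1 mM ADP, 1 h, RT; normalized against uninhibited and no-enzyme wells.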
Shiga inhibitor = Shiga toxin inhibition | Vero cells, Shiga toxin protein synthesis inhibition reporter | inhibition, % at 38.7 µM | 290,000 compounds, 9.2% hits; in the data active = inhibition mostly above about 28%, no sharp cut-off; inactive = mostly below about 43%
Giardia FBPA inh = inhibitors of Giardia lamblia fructose-1,6-bisphosphate aldolase. purified Giardia FBPA. Potency, µM (highest dose often 59.6 µM), hits mostly inhibitors. 290,000 compounds, 0.71% hits; note: nearly all actives have a fitted effect of over 55% in size
Target sequence (A8B2U2 whole entry, looked up): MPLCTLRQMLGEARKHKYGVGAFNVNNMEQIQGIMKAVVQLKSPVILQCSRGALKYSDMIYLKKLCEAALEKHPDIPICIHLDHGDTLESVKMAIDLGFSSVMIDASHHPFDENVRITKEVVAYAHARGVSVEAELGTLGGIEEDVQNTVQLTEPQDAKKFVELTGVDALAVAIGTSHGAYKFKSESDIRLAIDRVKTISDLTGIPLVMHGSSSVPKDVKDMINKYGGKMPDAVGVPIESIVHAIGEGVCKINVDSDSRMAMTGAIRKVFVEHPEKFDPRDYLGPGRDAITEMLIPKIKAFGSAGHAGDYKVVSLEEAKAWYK
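Giardia FBPA (40 nM reagent) was preincubated 10 min at RT with compound (up to 57.5 uM final), then substrate plus GAPDH/TPI/NAD/arsenate coupling system with diaphorase/resazurin was added; resorufin fluorescence (525/598 nm) was read after 20 min.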
TbPYK inhibitor = T. brucei pyruvate kinase inhibition; Q57TT1; TbPYK enzyme, Kinase-Glo Plus ATP luminescence, 45 min; Potency, µM (top dose mostly 76.8 µM), actives largely listed as inhibitors; 410,000 compounds, 0.12% hits; note: nearly all actives have a fitted effect of over 50% in size
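Quantitative HTS: titrated library compounds versus trypanosomal pyruvate kinase in TEA buffer (pH 7.2) containing KCl, MgCl2, BSA and Tween-20. Reactions were initiated with ADP, 130 uM final. Kinase-Glo Plus luminescence was read after 45 min at RT.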
RE007 growth inh = less growth of the S. pombe RE007 Vpr strain. S. pombe RE007 Vpr strain, BacTiter-Glo ATP luminescence, 24 h. Potency, µM (top dose mostly 92.2 µM), hits mostly inhibitors. 360,000 compounds, 0.21% hits; active = well fitted falling curve with a large enough effect; inconclusive = small, poorly fitted or top-dose-only effect; inactive = no such curve, though single readings can be large or run the other way; note: nearly all actives have a fitted effect of over 50% in size
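Fission yeast strain RE007, carrying one chromosomally integrated HIV-1 vpr copy, was seeded at OD 0.01 in PMG+AL medium with 23 nL pinned compound. After 24 h at 30 °C and 99% humidity, viability was read by BacTiter-Glo luminescence.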
A number is an active result; [ ] = another dose, or the depositor's remark. Only a selection was taken, and hits are over-represented in it overall. Unless noted, calls come from the whole dose curve; as a rule, active = well fitted curve in the direction sought with a large enough effect; inconclusive = small, poorly fitted or top-dose-only effect, or another doubt; inactive = no such curve, though single readings can be large; an effect the other way counts as inactive or inconclusive.

How did O=C(CSc1nc(=O)n(Cc2ccncc2)c2c1CCC2)Nc1cccc(F)c1 do in these assays?
TbPYK inhibitor: inactive

What do the screens show for `O=c1cc(CO)occ1OCc1ccccc1`?
Cycloheximide cs: inactive; LmPK inh: inactive; Shiga inhibitor: inactive; Giardia FBPA inh: inactive; TbPYK inhibitor: inactive; RE007 growth inh: inactive

Results for COc1ccc(C(=O)NCCNc2nc3ccc(C)cc3cc2C#N)cc1 ?
Cycloheximide cs: 23; LmPK inh: inactive; Shiga inhibitor: 34; Giardia FBPA inh: inactive; TbPYK inhibitor: inactive; RE007 growth inh: inactive

What do the screens show for `COc1cc(-c2noc(C3CC(=O)N(c4cc(C)ccc4C)C3)n2)cc(OC)c1OC` (configuration not stated)?
TbPYK inhibitor: inactive

Results for CCOC(=O)N1C(=O)[C@@](CC)(c2ccccc2)N1C(=O)OCC ?
Cycloheximide cs: inactive; LmPK inh: inactive; Shiga inhibitor: inactive; Giardia FBPA inh: inactive; TbPYK inhibitor: inactive; RE007 growth inh: inactive

Results for O=C(NCCO)c1ccc2c3n(nc2c1)-c1ccccc1CO3 ?
Cycloheximide cs: 39; LmPK inh: inconclusive; Shiga inhibitor: 44; Giardia FBPA inh: inactive; TbPYK inhibitor: inactive; RE007 growth inh: inactive

What do the screens show for `C#CCn1cnc2c(cnn2-c2ccc(C)c(C)c2)c1=O`?
Cycloheximide cs: 35; LmPK inh: inactive; Shiga inhibitor: 141; Giardia FBPA inh: inactive; TbPYK inhibitor: inactive; RE007 growth inh: inactive

How did O=C(O)c1ccccc1OS(=O)(=O)O do in these assays?
Cycloheximide cs: inactive; Shiga inhibitor: inactive; Giardia FBPA inh: inactive

How did CCOC(=O)c1[nH]c2c(c1-c1ccccc1)C(=O)CC(c1ccc(OC)c(OC)c1)C2 (configuration not stated) do in these assays?
Cycloheximide cs: 15; LmPK inh: inactive; Shiga inhibitor: inactive; Giardia FBPA inh: inactive; TbPYK inhibitor: inactive; RE007 growth inh: inactive

How did COc1ccc(OC)c(/C=C(\C#N)c2nc(-c3ccc(F)cc3)cs2)c1 do in these assays?
TbPYK inhibitor: inactive

What do the screens show for `CCc1ccc(-c2cn3nc(-c4ccccc4)cnc3n2)cc1`?
Cycloheximide cs: 24.6; LmPK inh: inactive; Shiga inhibitor: 63.8; Giardia FBPA inh: inactive; TbPYK inhibitor: inactive; RE007 growth inh: inactive

What do the screens show for `Cc1nc2oc3ccc(Cl)cc3c(=O)c2cc1C(=O)O`?
Cycloheximide cs: inactive; LmPK inh: inactive; Shiga inhibitor: inactive; Giardia FBPA inh: inactive; TbPYK inhibitor: inactive; RE007 growth inh: inactive

How did Cc1cc2oc(=O)cc(C)c2cc1NC(=O)CCC(=O)O do in these assays?
Cycloheximide cs: inactive; LmPK inh: inactive; Shiga inhibitor: inactive; Giardia FBPA inh: inactive; TbPYK inhibitor: inactive; RE007 growth inh: inactive

How did COc1ccc(-c2cc(-c3c(O)c(OC)c4occc4c3OC)[nH]n2)cc1OC do in these assays?
Cycloheximide cs: 23; LmPK inh: inactive; Shiga inhibitor: inactive; Giardia FBPA inh: inactive; TbPYK inhibitor: inactive; RE007 growth inh: inactive

Results for CCn1c(=O)sc2cc(NS(=O)(=O)c3ccc(C)cc3)ccc21 ?
TbPYK inhibitor: inactive

How did O=S(=O)(N/N=C\c1cn(-c2ccccc2)nc1-c1ccccc1)c1ccccc1 do in these assays?
Cycloheximide cs: inactive; LmPK inh: inactive; Shiga inhibitor: inactive; Giardia FBPA inh: inactive; TbPYK inhibitor: inactive; RE007 growth inh: inactive

What do the screens show for `O=C(N/N=C\c1cccc(F)c1)c1ccc(-c2ccccc2)cc1`?
Cycloheximide cs: 21; LmPK inh: inactive; Shiga inhibitor: inactive; TbPYK inhibitor: inactive; RE007 growth inh: inactive

Results for COc1ccc(NC(=O)c2cc3ccccc3oc2=O)c(OC)c1 ?
Cycloheximide cs: 51; LmPK inh: inactive; Shiga inhibitor: 133; Giardia FBPA inh: inactive; TbPYK inhibitor: inactive; RE007 growth inh: inactive

What do the screens show for `COc1ccccc1/C=C1/SC(=S)N(CCC(=O)Nc2cccnc2)C1=O`?
Cycloheximide cs: 35.8; LmPK inh: inactive; Shiga inhibitor: 10.3; TbPYK inhibitor: inactive; RE007 growth inh: inactive

Results for C#CCCOC(=O)N1C2=NC(C(=O)OC)=C(C(=O)OC)[C@@H]3N(CC#CC)c4ccccc4[C@]23C[C@H]1C(=O)OC ?
LmPK inh: inactive[11.5 µM]; Giardia FBPA inh: inactive[12.9 µM]

What do the screens show for `COc1cccc(CN2C(=O)c3ccccc3Sc3ccc(C(=O)N(C)Cc4ccccc4)cc32)c1`?
TbPYK inhibitor: inactive

Results for COc1cccc(C(=O)Nc2nnc(SCC(=O)NC3CCCC3)s2)c1 ?
Cycloheximide cs: inactive; LmPK inh: inactive; Shiga inhibitor: inactive; Giardia FBPA inh: inactive; TbPYK inhibitor: inactive; RE007 growth inh: inactive

Results for C/C(=N\OCC(=O)NC12CC3CC(CC(C3)C1)C2)c1cc2ccccc2o1 ?
Cycloheximide cs: 18; LmPK inh: inactive; Shiga inhibitor: inactive; Giardia FBPA inh: inactive; TbPYK inhibitor: inactive; RE007 growth inh: inactive

Results for Cn1cc(CCNC(=O)c2ccc3nc(Cc4ccccc4F)oc3c2)cn1 ?
Cycloheximide cs: 30; LmPK inh: inactive; Shiga inhibitor: 92; Giardia FBPA inh: inactive; TbPYK inhibitor: inactive; RE007 growth inh: inactive

What do the screens show for `COc1cc(OC)cc(C(=O)Nc2ccc(-c3nc4ccccc4o3)cc2)c1`?
Cycloheximide cs: inactive; LmPK inh: inactive; Shiga inhibitor: 48.0; Giardia FBPA inh: inactive; TbPYK inhibitor: inactive; RE007 growth inh: inactive

What do the screens show for `Cc1ccccc1C(=O)NCc1ccc2c(c1)CCN2C(=O)c1ccccc1`?
TbPYK inhibitor: inactive

Results for Cc1ccc(Nc2nc(CSc3nnc(-c4ccccc4)n3C)cs2)cc1 ?
Cycloheximide cs: 31.6; LmPK inh: inactive; Shiga inhibitor: 51.6; Giardia FBPA inh: inactive; TbPYK inhibitor: inactive; RE007 growth inh: inactive

How did CSc1n[nH]c(NCc2ccc(C)cc2)n1 do in these assays?
Cycloheximide cs: 40; LmPK inh: inactive; Shiga inhibitor: 72; Giardia FBPA inh: inactive; TbPYK inhibitor: inactive; RE007 growth inh: inactive

Results for Cc1ccccc1OCc1ccc(-c2nc(C#N)c(N3CCN(c4ccccc4)CC3)o2)o1 ?
TbPYK inhibitor: inactive

Source: PubChem
